For orientation: viability means a read-out of living cells in per cent, often relative to untreated cells.

Consider 40 molecules from PubChem BioAssay (NCATS).

Results filed as inconclusive are left out. Unmarked numbers belong to inactive results. Active and inactive are the calls of the source. The call rests on the fitted dose curve; in most records, active means well fitted cell-killing curve with a large enough effect; inconclusive means small, poorly fitted or top-dose-only effect, or effect the other way; inactive means no such curve, though single readings can be large or run the other way.
Potency means the concentration at half of the fitted maximal effect.

The nature of this assay: Quantitative highthroughput screen to assess conditional lethalithy of SEM cells grown in RPMI1640 with dialyzed fetal bovine serum (RPMI+ds) (AID 1963884). Further: nearly all actives have a fitted effect of over 35% in size. The settings on record: SEM B-ALL cells, RPMI+dialyzed FBS, CellTiter-Glo viability, 48 h; series mostly up to 45.8 µM; viability: at the top concentration. The source says:
Assay Provider: Jason Cantor Ph.D.
Department of Biochemistry
University of Wisconsin-Madison, Madison, WI, USA
Chemical screening studies have identified drug sensitivities across hundreds of cancer cell lines but most putative therapeutics fail to translate. Discovery and development of drug candidates in models that more accurately reflect nutrient levels in human blood is a major challenge. Here we performed high-throughput screens in conventional versus Human Plasma-Like Medium (HPLM) to identify compounds that were "missed" when screening using the artificial culture condition. Sets of conditional anticancer compounds spanned phases of clinical development and included non-oncology drugs were assessed. […] We also traced conditional phenotypes for several chemotherapeutics to availability of HPLM-specific metabolites and confirmed others for compounds whose reported targets are encoded by nonessential genes. Our findings establish generalizable strategies for exploiting conditional lethality in HPLM to reveal therapeutic candidates and mechanisms of action in cancer cells.
Described herein are the results of each viability screens against three cell lines: NOMO1 (an acute myeloid leukemia cell line); P12-Ichikawa (a T-cell acute lymphoblastic leukemia); and SEM (a B-cell ALL). Each assay was screened using 3 different cell culture media: homemade human plasma-Like medium with 10% dialyzed fetal bovine serum (HPLM+ds); RPMI1640 with 10% untreated FBS and 5mM glucose (RPMI+s); and RPMI1640 with 10% dialyzed fetal bovine serum and 5 mM glucose (RPMI+ds).
PROTOCOL TABLE (as described by Inglese J, Shamu CE and Guy RK. 2007)
SEQUENCE No. (e.g., 1, 2, 3, etc.); […] (e.g., Cells, Incubation, Reagent, etc.); VALUE and DESCRIPTION.
1; Cells; 5 uL; white, solid bottom 1536-well Greiner assay plate.
2; Compounds; 23 nL; Kalypsis pin tool (Wako USA) equipped with a 1536-well pin head to transfer to the assay plates.
3; Incubation; 48 hours; 37C incubation.
4; Reagent; 3 uL; CellTiter Glo (Promega).
5; Incubation; 5 min, room temperature
6; Detection; Luminescence, Viewlux PerkinElmer.
NOTES (numbers refer to Sequence numbers above)
1. Briefly, 5 ul of cell reagent was dispensed using a Multidrop Combi Dispenser. The NOMO1 and SEM cells were plated at 500 cells/well and the P12-Ichikawa line at 1000 cells/well.
2. After seeding the cells, 23 nL of MIPE 4.1 library compounds (in DMSO) were added to each plate using a Kalypsys 1536 Pintool dispenser. Bortezomib at final concentration of […] and DMSO were added to each plate as positive and negative controls respectively. For each screen, MIPE 4.1 compounds were added over an eleven-point concentration range […] in 3-fold dilutions.
3. Each plate was covered with a stainless steel gasketed lid to prevent evaporation and incubated for 48 hour at 37C, 95% relative humidity, and 5% CO2.
4-5. Three microliter CellTilter-GloTM luminescent substrate mix (Promega) reagent was added to the assay plate and incubated at room temperature for 5 min.
6. The luminescence signal was measured using a ViewLux (PerkinElmer) multiplate reader with a 2 second exposure time per plate. Data for each compound were normalized as percent viability such that measurements for DMSO and the empty well controls in each plate were defined as 100% and 0%, respectively.
`C[C@@H]1O[C@@H](O[C@@H]2C=C3CC[C@@H]4[C@@H](CC[C@]5(C)[C@H](c6ccc(=O)oc6)CC[C@@]45O)[C@@]3(C)CC2)[C@H](O)[C@H](O)[C@H]1O`: the Potency was 37.2 nM (active).

For the molecule `C[C@]12CC[C@@H]3[C@@H](CCC4=CC(=O)CC[C@@H]43)[C@@H]1CC[C@@H]2OC(=O)CCc1ccccc1`, the “viability” value is 91.8%.

As for `CC(=Cc1csc(C)n1)[C@@H]1C[C@H]2O[C@]2(C)CCC[C@H](C)[C@@H](O)[C@@H](C)C(=O)C(C)(C)[C@@H](O)CC(=O)O1`, the “viability” value was 14.5%. Turning to `Cc1c(N)nc([C@H](CC(N)=O)NC[C@@H](N)C(N)=O)nc1C(=O)N[C@H](C(=O)N[C@@H](C)[C@H](O)[C@@H](C)C(=O)N[C@@H](C(=O)NCCc1nc(-c2nc(C(=O)NCCC[S+](C)C)cs2)cs1)[C@@H](C)O)C(O[C@H]1O[C@H](CO)[C@H](O)[C@@H](O)[C@@H]1O[C@H]1O[C@H](CO)[C@@H](O)[C@H](OC(N)=O)[C@H]1O)c1cnc[nH]1` (stereo not given in full), the Potency was 4180 nM (active). With `N[C@@H](Cc1ccc(N(CCCl)CCCl)cc1)C(=O)O`, the Potency was 2960 nM (active). Consider `CCN(CC)C(=O)c1ccc(C2=CC3(CCNCC3)Oc3cccc(O)c32)cc1`, for which the “viability” value is 86.9%.

In the case of `NC1=NC(=O)N2CC12` (stereo not given), the Potency was 2960 nM (active). As to `CC(C)(O)C=CC(=O)[C@](C)(O)[C@H]1[C@H](O)C[C@]2(C)[C@@H]3CC=C4[C@@H](C=C(O)C(=O)C4(C)C)[C@]3(C)C(=O)C[C@@]12C`, the Potency was 66.2 nM (active).

With `O=C1C=CC[C@@H]2[C@H]3CCCN4CCC[C@@H](CN12)[C@@H]34`, the “viability” value was 94.7%. Take `C[C@]12CCC(=O)C=C1CC[C@@H]1[C@H]3CC[C@](C)(O)[C@@]3(C)CC[C@@H]12`: the “viability” value was 99.8% [at 92.2 µM]. Turning to `O=C(Oc1ccc([N+](=O)[O-])cc1)N1CCN(Cc2cccc(Oc3ccccc3)c2)CC1`, the “viability” value was 101%.

With `C[C@@H]1[C@H](O)[C@@H](C)C=CC=CCCC=CC=CC=CC=C[C@H](O[C@H]2O[C@@H](C)[C@H](O)[C@@H](N)[C@@H]2O)CC2O[C@](O)(C[C@@H](O)[C@H](O)CC[C@@H](O)C[C@@H](O)C[C@@H](O)CC(=O)O[C@H]1C)C[C@H](O)[C@H]2C(=O)O`, the “viability” value was 105%.

As to `C[C@@H]1[C@@H](CC(C[C@H]2O[C@@H]3O[C@]4(C)CC[C@@H]5[C@H](C)CC[C@@H]([C@H]2C)[C@@]35OO4)C[S+](=O)([O-])c2ccc(COC(=O)N(C)C)cc2)O[C@@H]2O[C@]3(C)CC[C@H]4[C@H](C)CC[C@@H]1[C@@]24OO3` (stereo not given in full), the Potency is 418 nM (active). Turning to `CC(C)c1cccc(C(C)C)c1O`, the “viability” value was 92.7%.

Regarding `C1=C2CCCN[C@H]2[C@@H]2C[C@H]1[C@@H]1CCCCN1C2`, the “viability” value was 98.5%. The same measure, in the same setting: to `C[C@]12Cc3cn[nH]c3C[C@@H]1CC[C@@H]1[C@H]2CC[C@@]2(C)[C@H]1CC[C@]2(C)O` belongs 92.9%.

Consider `CNC(=O)N1N=C(c2ccc(N)cc2)c2cc3c(cc2CC1C)OCO3` (stereo not given), for which the Potency is 5900 nM (active). `C[C@]12CC[C@H]3[C@@H](CCC4=CC(=O)CC[C@@]43C)[C@H]1CC[C@H]2O`: the “viability” value was 113%. In the case of `C[C@]12CC[C@H]3[C@@H](CCC4=CC(=O)CC[C@@]43C)[C@H]1CC[C@H]2OC(=O)CCC1CCCC1`, the “viability” value was 98.9%.

Take `COc1cc2cc(c1Cl)N(C)C(=O)C[C@H](OC(=O)C(C)C)[C@]1(C)O[C@H]1[C@H](C)[C@@H]1C[C@@](O)(NC(=O)O1)[C@H](OC)C=CC=C(C)C2`: the “viability” value is 1.62%.

`Cc1cccc(C)c1NC(=O)CN1CCCC1=O`: the “viability” value is 73.6%. Regarding `O=c1[nH]c2ccccc2n1CCCN1CCC(n2c(=O)[nH]c3cc(Cl)ccc32)CC1`, the “viability” value was 86.9%. As to `COC1=C[C@@H]2[C@@H]3Cc4ccc(OC)c(O)c4[C@]2(CCN3C)CC1=O`, the “viability” value was 89.8%. In the case of `c1ccc2c(CN3CCNCC3)cccc2c1`, the “viability” value was 71.3%.

Consider `C[C@]12COC(=O)C[C@@H]1CC[C@@H]1[C@H]2CC[C@@]2(C)[C@H]1CC[C@]2(C)O`, for which the “viability” value was 80.9%. Regarding `C[C@@]12OC(=O)[C@]1([C@@H](O)[C@@H]1C=CCCC1)NC(=O)[C@H]2CCCl`, the Potency was 46.9 nM (active). For the molecule `C[C@H]1CCCC=CC2C[C@H](O)C[C@@H]2[C@H](O)C=CC(=O)O1` (stereo not given in full), the “viability” value was 1.62%. With `O=[N+]([O-])c1ncc[nH]1`, the “viability” value was 52.2%. Take `CC(C)[C@H]1C(=O)N[C@H](CO)Cc2c[nH]c3cccc(c23)N1C`: the “viability” value was 73%. For `C[C@@H]1C[C@@H]([C@H](O)CC2CC(=O)NC(=O)C2)C(=O)[C@@H](C)C1`, the Potency was 590 nM (active). As to `COc1ccc2c(c1)[C@]13CCCCC1C(C2)N(C)CC3` (stereo not given in full), the “viability” value was 108%. The same measure, in the same setting: to `CC(=O)N(C)c1cccc(-c2ccnc3c(C(=O)c4cccs4)cnn23)c1` belongs 98.6%. As for `C=CCON=C(C[C@H]1O[C@@H]2O[C@]3(C)CC[C@@H]4[C@H](C)CC[C@@H]([C@H]1C)[C@@]24OO3)[C@H]1O[C@@H]2O[C@]3(C)CC[C@H]4[C@H](C)CC[C@@H]([C@@H]1C)[C@@]24OO3`, the Potency was 935 nM (active). As to `C[C@]12CCC(=O)C(O)=C1CC[C@@H]1[C@H]3CCC(=O)[C@@]3(C)CC[C@@H]12`, the “viability” value was 97.1%. Consider `CNC(=O)c1ccc(N2C(=S)N(c3ccc(C#N)c(C(F)(F)F)c3)C(=O)C23CCC3)cc1F`, for which the “viability” value is 110%. As to `CC(C)N[C@@H]1CCn2c(=O)[nH]c3cccc(c32)[C@@H]1O`, the “viability” value is 96.3%. In the case of `O=C(NCC1CCOCC1)c1cnc(Nc2ccc(Cl)cc2Cl)nc1C(F)(F)F`, the “viability” value was 87%. In the case of `COc1ccc2c(c1OC)CN1CCc3cc4c(cc3C1C2)OCO4` (stereo not given), the Potency was 469 nM (active). Turning to `CCc1c(C(=O)C(N)=O)c2c(OCC(=O)O)cccc2n1Cc1ccccc1`, the “viability” value was 89.2%. On the same count and under the same terms, to `CC(=CCCC1=CCC(C2=CC(=O)OC2O)OC1O)CCC1=C(C)CCCC1(C)C` (stereo not given) belongs 106%.
